This is part of a sample that, as a whole, favours compounds with a hit. Of some 79,000 tested, about 15% had one in any assay. Cut-off read from the data, not from the text of the source: active = growth inhibition above about 70%; inactive = the rest.
Experiments:
[1] = NCI Yeast Anticancer Drug Screen. Data for the rad50 strain (AID 155);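 note: 0% = growth of vehicle-only cultures of the same strain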; details: S. cerevisiae rad50 strain growth inhibition; at 50.0 µM; active compounds read high
Method in brief: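 Compounds were tested on a yeast strain with an engineered DNA damage repair alteration; the reported value is growth inhibition normalised to vehicle treatment.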

[2] = NCI Yeast Anticancer Drug Screen. Data for the mec2-1 strain (AID 157); details: S. cerevisiae mec2-1 strain, at 50.0 µM, active compounds read high
Method in brief: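 Each compound was tested on mec2-1 yeast, a strain altered in DNA damage repair or cell cycle control. Growth inhibition is reported relative to vehicle.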

[3] = NCI Yeast Anticancer Drug Screen. Data for the sgs1 mgt1 strain (AID 161);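 note: 0% = growth of cultures given vehicle only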; details: S. cerevisiae sgs1 mgt1 strain, at 50.0 µM, active compounds read high
Method in brief: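 Inhibition of yeast growth, normalised to vehicle-treated controls, is reported for a strain bearing genetic alterations in DNA damage repair.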

[4] = NCI Yeast Anticancer Drug Screen. Data for the cln2 rad14 strain (AID 165);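 note: 0% = growth equal to vehicle treated cultures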; details: S. cerevisiae cln2 rad14 strain, at 50.0 µM, active compounds read high
Method in brief: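 Test compounds were added to cln2 rad14 yeast cultures; inhibition of growth was then determined by comparison with vehicle treatment.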

[5] = NCI Yeast Anticancer Drug Screen. Data for the bub3 strain (AID 167); details: S. cerevisiae bub3 mutant strain, at 50.0 µM, active compounds read high
Method in brief: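 Growth of a checkpoint-deficient yeast mutant is measured after compound exposure. Values represent inhibition relative to vehicle.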

[6] = NCI Yeast Anticancer Drug Screen. Data for the mlh1 rad18 strain (AID 175); details: S. cerevisiae mlh1 rad18 strain growth inhibition; at 50.0 µM; active compounds read high
Method in brief: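 Inhibition values reflect reduced growth of mutant yeast versus vehicle-treated controls following compound exposure; the mutations affect DNA damage repair.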

Measured: growth inhibition

CCN(CC)c1ccc2c(C)c(Cc3ccccc3)c(=O)oc2c1
inactive: [1] 1.8% | [2] -22.8% | [3] 24.6% | [4] 7.7% | [5] 31.9% | [6] 0.7%

CC(=O)n1[nH]c(=O)c2ncccc2c1=O
inactive: [1] 2.75% | [2] 7.6% | [3] 9.45% | [4] -6.6% | [5] -8.45% | [6] 9%

Nc1cn(C2CC(O)C(CO)O2)c(=O)[nH]c1=O (stereo unspecified)
inactive: [1] 0% | [2] -1.9% | [3] -2.5% | [4] 1% | [5] -4.4% | [6] -9.05%

CCCOC(=O)Nc1cccc(C)c1
inactive: [1] 17.7% | [2] -5.65% | [3] -15.7% | [4] 0.4% | [5] 3% | [6] 8.95%

CC(C(=O)O)C(C)C(=O)Nc1ccccc1 (stereo unspecified)
inactive: [1] 33.9% | [2] 6.15% | [3] 11.1% | [4] 24.4% | [5] 1.5% | [6] 28.4%

CCCC(CCC)C(=O)O
inactive: [1] -18% | [2] 3.45% | [3] -8.75% | [4] 7.9% | [5] -10.8% | [6] -1.05%

Cc1ccc2c(c1)CN(C)CO2
inactive: [1] -15% | [2] 6.45% | [3] 5.6% | [4] -51.4% | [5] -18.1% | [6] -24.1%

CN(C)CCN(C)CC(C)(C)C(=O)/C=C/c1ccccc1
inactive: [1] -26% | [2] 2.55% | [3] -21.6% | [4] -5.95% | [5] -7.15% | [6] -15.4%

CCN(CC)CCCC(C)Nc1ccnc2ccc3nn(C)nc3c12 (stereo unspecified)
inactive: [1] -11.6% | [2] -4.6% | [3] -15.2% | [4] 2.25% | [5] -14% | [6] -14.3%

CC1COC(C(=O)O)(c2ccccc2)O1 (stereo unspecified)
inactive: [1] -1.05% | [2] -3.55% | [3] -2.1% | [4] -17.6% | [5] -0.35% | [6] 6.7%

NS(=O)(=O)c1ccc(Nc2c3ccccc3nc3ncccc23)cc1
inactive: [1] -6.85% | [2] 7.35% | [3] 13.9% | [4] -11.8% | [5] 9.2% | [6] 16.9%

O=c1c(-c2c(-c3ccccc3)oc3ccc(Cl)cc3c2=O)c(-c2ccccc2)oc2ccc(Cl)cc12
inactive: [1] 18.9% | [2] 3.9% | [3] 5.3% | [4] 7.25% | [5] 17.3% | [6] 3.75%

O=S(=O)(O)c1cc(N=Nc2cc(S(=O)(=O)O)c3cccnc3c2O)ccc1/C=C/c1ccc(N=Nc2cc(S(=O)(=O)O)c3cccnc3c2O)cc1S(=O)(=O)O.[Cu+2].[Na+]
inactive: [1] 18.5% | [2] 18.2% | [3] 34.6% | [4] 25% | [5] -11.2% | [6] 9.25%

COC(=O)C1OC2(CCCC3CC32)O[C@H]1C(=O)OC (stereo partly specified)
inactive: [1] -8.35% | [2] -10.2% | [3] -20.6% | [4] -13.2% | [5] -13.8% | [6] 6.35%

CO[C@@H]1O[C@H](C(=O)c2ccccc2)[C@H]2OC(C)(C)O[C@@H]12
inactive: [1] -5% | [2] -10.7% | [3] 28.3% | [4] 8.7% | [5] 19.1% | [6] 16.3%

COC12C=CC(CC1)C1C(=O)C=CC(=O)C12 (stereo unspecified)
inactive: [1] -36.5% | [2] -31.4% | [3] -4.7% | [4] -39.3% | [5] -24.2% | [6] -21.4%

NNc1nnc(NN)c2ccccc12
inactive: [1] 1.75% | [2] -2.05% | [3] 0.8% | [4] 3.65% | [5] 4.45% | [6] 4.7%

CC(=O)/C=C/c1ccc(C)cc1
inactive: [1] 27.1% | [2] 9.9% | [3] 8.75% | [4] 4.15% | [5] 20.6% | [6] 10.7%

CC(=O)Nc1ccc(OC2=CCN(C)CC2)cc1
inactive: [1] 0.75% | [2] -16.1% | [3] 8.85% | [4] 12.7% | [5] 11.1% | [6] -64.8%

COc1ccc(C(=O)c2ccc(OC)c3ccccc23)c2ccccc12
inactive: [1] -7.3% | [2] -5.8% | [3] -1.2% | [4] -22.9% | [5] 3.35% | [6] 4.25%

O=C(N/N=C/c1cccc(F)c1)c1ccncc1
inactive: [1] 8.4% | [2] 1% | [3] -2.05% | [4] -23.9% | [5] -0.35% | [6] 8.35%

C#CC(C)(O)CCCCCCC (stereo unspecified)
inactive: [1] 18.3% | [2] -27.1% | [3] 4% | [4] -22.8% | [5] -12.4% | [6] 5%

NC(=O)CCBr
inactive: [1] -15.3% | [2] 20.2% | [3] -5.45% | [4] -20.4% | [5] 1.3% | [6] -29.1%

Nc1ncnc2c1ncn2C1OC(C(=O)OCCO)C(O)C1O (stereo unspecified)
inactive: [1] -16.6% | [2] -19.8% | [3] -12.6% | [4] -12.2% | [5] -11.2% | [6] -22.9%

N=C(CN1CCCCC1)N1CCCCC1
inactive: [1] -2.5% | [2] -15.3% | [3] -5.15% | [4] -58.1% | [5] 10.2% | [6] 12.6%

Cc1cn(C)c2c1-c1c(cnn1-c1ccccc1)CC2
inactive: [1] 15.6% | [2] 3.75% | [3] 44% | [4] -2.4% | [5] 4.8% | [6] 23.4%

S=C1N(c2ccc(Br)cc2)C2=Nc3ccccc3SC(=C2N=Nc2ccccc2)N1c1ccc(Cl)cc1
inactive: [1] -13.6% | [2] 20.9% | [3] -8.8% | [4] 14.5% | [5] -1.15% | [6] -3%

Cc1ccccc1N(CC1CO1)CC1CO1 (stereo unspecified)
inactive: [1] 10.2% | [2] -18.1% | [3] -20.8% | [4] -19% | [5] -0.8% | [6] -3.25%

CCCCCOC(=O)OC(C)CNC(=O)C(C)OC(=O)OCCCCC (stereo unspecified)
inactive: [1] -17.4% | [2] -33.5% | [3] -12.5% | [4] -61.4% | [5] -9.5% | [6] -29.4%

CCOC(=O)C/C(C)=N\NC(N)=O
inactive: [1] 38.2% | [2] 42.5% | [3] 44.8% | [4] 18.2% | [5] 26.1% | [6] 42.8%

CCCCCCCCCCC(C(=O)O)C1(C(=O)O)CCC(=O)O1 (stereo unspecified)
inactive: [1] -15.7% | [2] -32.4% | [3] -5.8% | [4] 11.4% | [5] -9.4% | [6] -5.25%

O=C(NC(CO)CO)c1ccc2cc(C(=O)N3CC(CCl)c4ccc([N+](=O)[O-])cc43)[nH]c2c1 (stereo unspecified)
inactive: [1] 42.6% | [2] -35.8% | [3] -22.4% | [4] -7.95% | [5] -36.1% | [6] -72.8%

CCCCOC(=O)C1(C(=O)OCCCC)CC1
inactive: [1] 14.8% | [2] -7.6% | [3] 1.3% | [4] 1.6% | [5] -3.75% | [6] 3.55%

Cc1noc(C)c1N=Nc1ccc2nonc2c1N
inactive: [1] -15.5% | [2] 7.6% | [3] -14.1% | [4] 16.5% | [5] 9.35% | [6] 3.05%

CSC1=NC=C(C#N)C2=NC(c3ccc(Cl)cc3)NN12 (stereo unspecified)
inactive: [1] 1.95% | [2] 2% | [3] 17.2% | [4] 16.3% | [5] 15.8% | [6] 14.7%

Cc1cccc(CNc2ncnc3[nH]ncc23)c1
inactive: [1] -15% | [2] -30.8% | [3] -24.8% | [4] -12.6% | [5] -36.1% | [6] 3.15%

COCCCNC(=O)C1=CCCN(C)C1
inactive: [1] 6% | [2] -3.45% | [3] -3.55% | [4] -2.45% | [5] -1.55% | [6] -3.3%

CCN(CC)CC(C(=O)Nc1c(C)cccc1C)/C(C)=N\NC(=O)C[N+](C)(C)C (stereo unspecified)
inactive: [1] 19.4% | [2] 4.85% | [3] -26.6% | [4] -21.8% | [5] -0.7% | [6] -1.9%

CSc1nc2c(N)nc(N)nc2nc1C
inactive: [1] 5.9% | [2] 0.2% | [3] 0.75% | [4] -31.6% | [5] -16.7% | [6] 11.5%

COc1ccc(NC(=O)C(=O)c2c(O)c3ccc(O)cc3oc2=O)c([N+](=O)[O-])c1
inactive: [1] 14.4% | [2] 9.95% | [3] 1% | [4] 3.95% | [5] -2.85% | [6] -6.1%

CC(=O)NNc1nc(C)c(C(=O)/C=C/c2ccc(/C=C/C(=O)c3sc(NNC(C)=O)nc3C)cc2)s1
inactive: [1] -29.6% | [2] -3.4% | [3] -37.6% | [4] 6.25% | [5] -13.2% | [6] -35.1%

Reference: PubChem BioAssay (NCI)
